CBFb-RUNX1 inh: qHTS Assay for Compounds Blocking the Interaction Between CBF-beta and RUNX1 for the Treatment of Acute Myeloid Leukemia; Runt-related transcription factor 1 (Homo sapiens) + Core-binding factor subunit beta …; AlphaScreen CBFb-His/RUNX1-biotin binding, biochemical; Potency, µM (top dose mostly 59.8 µM), inactives show at the top dose activity, negative = inhibition, actives largely listed as inhibitors; 230,000 tested, under 10 active; AID 1477, 2009; note: % of control where 0% means no effect
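AlphaScreen proximity signal reports loss of binding between His-tagged CBF-beta and biotin-labelled RUNX1, each at 30 nM. Proteins are pre-associated for 20 minutes, compounds added for 15 minutes, then beads for 90 minutes, all at ambient temperature.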
RGS12 GoLoco inh: qHTS Assay for Inhibitors of RGS12 GoLoco Motif Activity (Red Fluorophore) | Gai1:RGS12 GoLoco peptide FP, rhodamine, 10 min | actives 0.44% (n = 230,000) | Guanine nucleotide-binding protein G(i) subunit alpha-1 (Homo sapiens), P63096 | Potency, µM (titrated, usually from 61.6 µM), inactives show at the top dose activity, negative = inhibition, usual class: inhibitors; active = well fitted inhibition curve with a large enough effect, not every such curve was filed as active; inactive = no such curve, though single readings can be large or run the other way; note: potency is the fitted concentration of half-maximal effect; % is set by controls: 0 for no effect and ±100 for the full control effect; nearly all actives have a fitted effect of over 30% in size
Target sequence (P63096 whole entry, looked up): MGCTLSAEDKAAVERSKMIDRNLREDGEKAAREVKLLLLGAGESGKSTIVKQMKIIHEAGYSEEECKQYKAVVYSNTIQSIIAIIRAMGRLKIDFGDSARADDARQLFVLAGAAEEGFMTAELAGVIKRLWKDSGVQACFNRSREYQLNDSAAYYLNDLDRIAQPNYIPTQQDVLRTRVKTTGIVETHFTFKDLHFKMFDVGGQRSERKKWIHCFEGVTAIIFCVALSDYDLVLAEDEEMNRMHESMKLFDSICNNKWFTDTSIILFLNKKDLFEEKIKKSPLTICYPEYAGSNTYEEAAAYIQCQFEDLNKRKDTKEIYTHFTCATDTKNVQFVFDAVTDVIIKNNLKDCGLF
ERK EGF block: qHTS Assay for Inhibitors of the ERK Signaling Pathway using a Homogeneous Screening Assay; Stimulation with EGF; HEK293-V1b, EGF-stimulated phospho-ERK AlphaScreen; Potency, µM (top dose mostly 11.5 µM), for the others: at the highest dose activity change, negative = inhibition, actives largely listed as inhibitors; actives 0.41% (n = 130,000);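 note: potency is the fitted concentration of half-maximal effect; plate controls were stimulated vehicle wells for no effect and unstimulated vehicle basal for full effect; nearly all actives have a fitted effect of over 55% in size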
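Phospho-ERK1/2 measured by AlphaScreen (SureFire) after 5 min 25 nM EGF stimulation of V1b-expressing HEK293 cells preincubated 30 min at 37C with titrated compounds; data scaled to DMSO and EGF controls, Hill-fitted AC50.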
An asterisk follows results filed as active; ? = inconclusive; · = no result given; [ ] = another dose, or the depositor's remark. Hits are enriched below; roughly 0.5% of the tested compounds scored in any of these assays. Unless noted, calls come from the whole dose curve; as a rule, active = well fitted curve in the direction sought with a large enough effect; inconclusive = small, poorly fitted or top-dose-only effect, or another doubt; inactive = no such curve, though single readings can be large; an effect the other way counts as inactive or inconclusive.

SMILES | CBFb-RUNX1 inh | RGS12 GoLoco inh | ERK EGF block
CC(=O)Oc1c2c(c(CC=C(C)C)c3c1C(=O)C1=CC4CC5C(C)(C)OC(C/C=C(\C)C(=O)O)(C4=O)[C@]15O3)OC(C)(CCC=C(C)C)C=C2 (some centres undefined) | · | -12% | 13µM*
c1ccc2c(c1)Sc1ccccc1N2C[C@H]1CN2CCC1CC2 | · | 0%[14.2 µM] | ·
C[C@@H]1O[C@H](C[N+](C)(C)C)CS1 | -4% | 32µM* | 15%
Cc1nn(C(C)(C)C)c(C)c1/C=N/OC(=O)Nc1ccc(Cl)c(Cl)c1 | 13% | 1% | 32µM*
CCC[N+]12CCC(CC1)C(C(O)(c1ccccc1)c1ccccc1)C2 (centres undefined) | 3% | 10% | -10%[57.5 µM]
COC(=O)c1c(C)ccc2c(O)c3c(cc12)C(=O)c1c2c(cc(O)c1C3=O)[C@@]1(C)O[C@@](C)(O2)[C@@H](O)[C@H](N(C)C)[C@H]1O | · | 56%[14.2 µM] | ·
C=C(C=O)C[C@@H]1C[C@H](O)C2OC3C[C@]4(C)OC5/C=C\CC6OC7C(CC=CCC6OC5CCCC4OC3CC2O1)OC1CC2OC3CC(=O)OC3C[C@@H](C)C[C@@]2(C)OC1C[C@@H]7C (some centres undefined) | 3% | -8% | 4µM*
Cc1c([C@@H](C)C2NC[C@H](C)C[C@@H]2O)ccc2c1C[C@@H]1[C@H]2CC=C2C[C@@H](O)CC[C@@]21C (some centres undefined) | · | 4%[14.2 µM] | ·
CN(C)CCCNc1c2c(nc3ccc(Cl)cc13)CCCC2 | · | -5%[14.2 µM] | ·
O=C1C=CC(=O)C(Cl)=C1 | · | 1.8µM* | ·
[CH3][Hg][Cl] | 24%[21.7 µM] | 25µM* | ·
CCOC(=O)C1OC1(C)c1ccccc1 (centres undefined) | 24%[21.7 µM] | -7% | ·
CC(Cl)(Cl)Cl | 6%[21.7 µM] | 3% | ·
O=C(O)C[C@H]1OCC=C2CN3CC[C@]45c6ccccc6N[C@@H]4[C@H]1[C@H]2C[C@H]35 | · | 0%[14.2 µM] | ·
CC[n+]1c(SC)ccc2cc(OC)ccc21 | -3% | 10µM* | 1%
Cc1ccc(O)cc1 | -6% | -4% | 2%
CC[N+](C)(CC)CCCOC(=O)C(O)(c1ccccc1)C1CCCCC1 (centres undefined) | 17% | 6.3µM* | 0%
COc1ccc(-c2nc3ccccc3c(=O)n2-c2ccc(OC)cc2)cc1 | -6% | -11% | -13%
CSc1ccc2c(c1)c(CCN)c(C)n2Cc1ccccc1Cl | · | 7%[14.2 µM] | ·
COc1cc2c(cc1OC)[C@@]13CCN4CC5=CCO[C@H](CC(=O)O)[C@@H]([C@H]1N2)[C@H]5C[C@H]43 | · | -7%[14.2 µM] | ·
CCNCCC1(CC)C(=O)NC(=O)NC1=O | · | 7%[14.2 µM] | ·
Clc1ccc(COC(Cn2ccnc2)c2ccc(Cl)cc2Cl)cc1 (centres undefined) | ? | 13% | 28µM*
COc1ccc(C=O)cc1OC | 17%[21.7 µM] | 2% | ·
NC[C@@H](Cc1ccccc1)P(=O)(O)O | · | -17%[14.2 µM] | ·
C=C1C(=O)O[C@H]2[C@H]1[C@H](OC(=O)CC(=O)O[C@@H]1C[C@@H](C)[C@@H]3C=CC(=O)[C@@]3(C)[C@H]3OC(=O)C(=C)[C@H]13)C[C@@H](C)[C@H]1C=CC(=O)[C@]12C | 2% | -3% | 13%[57.5 µM]
O=c1c2ccccc2nc(-c2ccccc2)n1-c1ccccc1 | 0% | 3% | -8%[57.5 µM]
O=[As](O)(O)c1ccc(NCc2ccccc2)cc1 | · | 8%[14.2 µM] | ·
N#CC(O)c1ccccc1 (centres undefined) | 0%[21.7 µM] | 7% | ·
C=C(C)c1ccccc1 | 9%[21.7 µM] | 2% | ·
COc1cccc2c1C(=O)c1c(O)c3c(c(O)c1C2=O)C[C@](O)(/C(C)=N\O)C[C@@H]3O[C@H]1C[C@H](N)[C@@H](O)[C@H](C)O1 | · | 0.63µM* | ·

Bioassay records from PubChem BioAssay.
